{"source": "PubChem BioAssay AID493162", "about": "(ICCB-Longwood Screening Facility, Harvard Medical School, 2011)", "note": "Hit rate of the full screen: of about 46,000 compounds, about 430 (0.93%) were called active. The entries come from a sample that favours actives as a whole. Unmarked numbers belong to inactive results. Rule as the data show it: active = normalized absorbance mostly below about 85% (no sharp cut-off); inactive = mostly above about 86%."}
{"tested_on": "Vaccinia virus DNA polymerase (E9) processive complex", "test": "vaccinia E9 polymerase processive synthesis inhibitors, primary screen, biochemical, absorbance (AID 493162)", "details": "in vitro processive DNA synthesis, absorbance read-out; active compounds read low; concentration not given here"}
{"smiles": "Cc1ccc(S(=O)(=O)N2CCCC(C(=O)N(C)c3ccccc3)C2)cc1", "note": "(stereo unspecified)", "normalized absorbance": "101%"}
{"smiles": "COc1ccc(NC(=O)C(C)n2cccc2)cc1", "note": "(stereo unspecified)", "normalized absorbance": "102%"}
{"smiles": "O=C(NCCN1CCCc2ccccc21)c1cc(-c2cccs2)nc2ccccc12", "normalized absorbance": "96.3%"}
{"smiles": "O=C(COC(=O)c1ccc2ccccc2n1)Nc1ccc(Cl)c(C(F)(F)F)c1", "normalized absorbance": "100%"}
{"smiles": "O=C(Nc1nc(-c2ccccc2)cs1)c1cccc(S(=O)(=O)N2CCCC2)c1", "normalized absorbance": "111%"}
{"smiles": "FC(F)(F)c1cccc(Oc2cnc3ccccc3n2)c1", "normalized absorbance": "95.2%"}
{"smiles": "COc1ccc(Cl)cc1-n1c(SCc2cccc(Cl)c2)nnc1-c1cc2occc2n1C", "normalized absorbance": "108%"}
{"smiles": "Cc1nnc(SCC(=O)O)[nH]c1=O", "normalized absorbance": "96.1%"}
{"smiles": "COC(CN(C)C(=O)c1cc2c(Cl)nc3ccc(C)cc3c2s1)OC", "normalized absorbance": "80.2%"}
{"smiles": "C=CCN(C(=O)c1cccc2c1SCCC2=O)c1ccccc1", "normalized absorbance": "113%"}
{"smiles": "Cc1cccc(-n2nc3c(c2NC(=O)/C=C\\c2ccco2)CSC3)c1C", "normalized absorbance": "85.2%"}
{"smiles": "C=CCSc1nc(N)cc(=O)[nH]1", "normalized absorbance": "101%"}
{"smiles": "CCN(CC)c1ccc(N=Cc2cccs2)cc1", "normalized absorbance": "99.2%"}
{"smiles": "COc1ccc(-n2nc(C(=O)NCC3CCCO3)c3c4ccccc4n(C)c3c2=O)cc1", "note": "(stereo unspecified)", "normalized absorbance": "103%"}
{"smiles": "COC(=O)c1c(NC(NC(C)=O)(C(F)(F)F)C(F)(F)F)sc2c1CCN(C)C2", "normalized absorbance": "99.8%"}
{"smiles": "O=C(O)c1ccc(N=Cc2ccc(OC(=O)c3sc4ccccc4c3Cl)cc2)cc1", "normalized absorbance": "100%"}
{"smiles": "c1csc(Nc2nc3cc4c(cc3s2)OCO4)n1", "normalized absorbance": "96.8%"}
{"smiles": "CC(C)(C)S(=O)(=O)c1cccs1", "normalized absorbance": "90.5%"}
{"smiles": "Cc1ccc2c(Cl)c(C(=O)N(Cc3cccs3)C3CCS(=O)(=O)C3)sc2c1", "note": "(stereo unspecified)", "normalized absorbance": "100%"}
{"smiles": "CC[N+](C)(CC)CCC[n+]1c(-c2ccccc2)c2cc(N)ccc2c2ccc(N)cc21", "normalized absorbance": "8.9% (active)"}
{"smiles": "O=C(OCC(=O)N1CCCC1)c1ccc(Oc2ccccc2)cc1", "normalized absorbance": "94.5%"}
